Out of some 360,000 compounds screened, about 3,900 (1.1%) were called active. Many of the other results were omitted from the sample, so actives are more common in it than they were. Values without a mark were called inactive.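 How the source made its calls: active means mean replicate inhibition score of at least 50 and every replicate individually at or above 50; inconclusive means only one of the two criteria met; inactive means mean below 50 and not all replicates reaching 50.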

The values that follow come from PubChem BioAssay AID651610 (Broad Institute, 2012).

This test can be described thus: blockers of JRFL envelope-mediated fusion – HeLa-JRFL effector, CEM21 target cells, luciferase, primary screen (AID 651610).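 Further: 0% = plate neutral controls and 100% = maraviroc near 300 nM.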 The following applies: HeLa-JRFL Env/CEM21 cell fusion, active compounds read high; at 16.7 µM unless noted.
`C[C@H]1CN([C@@H](C)CO)C(=O)Cc2cc(NC(=O)Cc3ccccc3)ccc2O[C@H]1CN(C)S(=O)(=O)c1cccs1`: the inhibition (in general, the change of the read-out against control, counted positive when it falls) was 98.7% [at 12.3 µM] (active). The figure for `CN(C)C(=O)c1cccc(-c2cnc3c(NC=O)cc(-c4ccc(C(=O)N5CCOCC5)cc4)cn23)c1` is -15.1% [at 12.3 µM]; for `CN(C)CCN(C(=O)C1=COCCO1)c1nc2ccc(Cl)cc2s1` it is -71.9% [at 12.3 µM]. As for `Cc1ccccc1S(=O)(=O)NCC[C@@H]1CC[C@H](NC(=O)C2CC2)[C@@H](CO)O1`, the inhibition is 0.439%. Take `Cc1noc(C)c1NC(=O)Nc1cccc2c1O[C@@H](CN(C)CC1CCCCC1)[C@H](C)CN([C@@H](C)CO)C2=O`: the inhibition is -120%. On to `O=C(NCc1ccco1)c1cc2sccc2n1Cc1ccc(F)cc1`, for which the inhibition is 20.8% [at 12.3 µM]. To `NC(Cc1ccc(F)cc1)c1csc(Nc2nncc3ccccc23)n1` (configuration not stated) belongs 58.7% [at 12.3 µM] (active); to `O=C(C[C@@H]1C=C[C@H](NC(=O)Nc2ccc(C(F)(F)F)cc2)[C@H](CO)O1)NCc1cccc(F)c1`, 9.04%.

As to `CC(C)CC(COCc1ccc(Cl)cc1)N1CCN(C(=O)c2ccc(C(F)(F)F)cc2)CCC1=O` (configuration not stated), the inhibition is 65.7% [at 12.3 µM] (active). To `COc1ccc(CCNC(=O)CSc2nc(-c3ccc(OC)c(OC)c3)ccc2C#N)cc1` belongs 4.49% [at 12.3 µM]; to `COc1ccccc1S(=O)(=O)N[C@@H]1CC[C@@H](CCNC(=O)C2CCCCC2)O[C@@H]1CO`, -6.59%. The figure for `C[C@H](CO)N1C[C@H](C)[C@@H](CN(C)S(=O)(=O)c2ccc(Cl)cc2)Oc2ccc(NS(=O)(=O)c3cccs3)cc2CC1=O` is -22%; for `N#C[C@H]1[C@H](c2ccc(-c3ccccc3)cc2)[C@@H](CO)N1C(=O)Cc1ccccc1` it is -31.2%. Consider `CCC(C(=O)NC(C)(C)C)n1c(-c2ccccc2)nc2ccccc21` (configuration not stated), for which the inhibition is -10.4% [at 12.3 µM]. With `C[C@@H]1CN([C@@H](C)CO)C(=O)c2cc(NC(=O)C3CCCCC3)ccc2O[C@@H](C)CCCCO[C@H]1CN(C)C(=O)Nc1ccc2c(c1)OCO2`, the inhibition was -19.1%.

With `C[C@@H]1CN([C@@H](C)CO)S(=O)(=O)c2ccc(-c3cccnc3)cc2O[C@H]1CN(C)CC1CCOCC1`, the inhibition is -3.87%.

Consider `C[C@H](CO)N1C[C@H](C)[C@@H](CN(C)S(=O)(=O)c2cn(C)cn2)OCCCC[C@H](C)Oc2ccc(NC(=O)Cc3ccccc3)cc2C1=O`, for which the inhibition is -9.54%.
